Compound activity deposited in PubChem BioAssay by National Center for Advancing Translational Sciences (NCATS).
HCMV antiviral: human cytomegalovirus inhibition; activity change, negative = inhibition, % at 57.5 µM; hit rate 4.5% among 410,000; HFF cells, HCMV-luciferase reporter, 72 h; active compounds read low; in the data active = activity change below about -60%; inconclusive = no clear call, values can overlap the other calls; inactive = above about -39%
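Luciferase read-out from HCMV-luciferase-infected HFFs (MOI 1 PFU/cell) 72 h post infection at 37C; compounds added after 16 h cell attachment; activity normalized between buffer-only basal and Salinomycin (10uM) inhibitor controls.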
VACV Venus inh: inhibitors of vaccinia virus (Venus reporter); Vaccinia virus Venus reporter expression, fluorescence; Potency, µM (highest dose often 36.5 µM), for the others: at the top dose activity change, negative = inhibition, usual class: inhibitors; hit rate 0.46% among 330,000; calls by dose curve; tested in A549 cells; also: potency is read from the fitted curve at half-maximal effect; nearly all actives have a fitted effect of over 30% in size
MARV entry inh: Marburg virus entry inhibition. Marburg virus pseudotyped entry inhibition, cell reporter. Potency, µM (top dose mostly 37.8 µM), inactives show at the top dose activity change, negative = inhibition, hits mostly inhibitors. hit rate 1.8% among 300,000; calls by dose curve; tested in HEK293 cells; also: potency is read from the fitted curve at half-maximal effect
Lassa entry inh: inhibitors of Lassa virus binding or cell entry | AID 540256 | hit rate 1.2% among 300,000 | Lassa virus pseudotype entry inhibition, cell reporter | Potency, µM (series often up to 37.9 µM), inactives show at the top dose activity change, negative = inhibition, most hits filed as inhibitors; calls by dose curve; tested in HEK293 cells; also: potency is read from the fitted curve at half-maximal effect; nearly all actives have a fitted effect of over 50% in size
HCV inhibitor: inhibitors of hepatitis C virus infection; Huh7.5.1 HCVcc-Cre infection, luciferase reporter, 44 h; Potency, µM (series often up to 41.8 µM), for inactives: at the top dose activity change, negative = inhibition, actives largely listed as inhibitors; hit rate 3.4% among 340,000; AID 651820; active = well fitted inhibition curve with a large enough effect; inconclusive = small, poorly fitted or top-dose-only effect, or another doubt; inactive = no such curve, though single readings can be large or run the other way; also: potency is read from the fitted curve at half-maximal effect
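Cells seeded at 1,000/well and cultured 4 h, then compounds added followed by HCVcc-Cre virus (~0.5 moi). After 44 h further culture, luciferase substrate was added, plates held 15 min at room temperature, and luminescence read for 15 sec.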
Vaccinia mCherry: vaccinia inhibition (mCherry reporter). Vaccinia virus mCherry reporter infection, fluorescence. Potency, µM (titrated, usually from 36.5 µM), for inactives: at the top dose activity change, negative = inhibition, usual class: inhibitors. hit rate 0.63% among 310,000. AID 720579; calls by dose curve; tested in A549 cells; also: potency is read from the fitted curve at half-maximal effect; nearly all actives have a fitted effect of over 35% in size
* = called active by the depositor; i = inactive; ? = inconclusive; . = not tested or not shown; ! = not active in a repeat; [ ] = dose if it differs, or a comment. Shown are actives, neighbours in structure and some others; about 7.8% of the full set was active somewhere. % is scaled to controls: 0 for no effect and ±100 for the full control effect.

SMILES | HCMV antiviral | VACV Venus inh | MARV entry inh | Lassa entry inh | HCV inhibitor | Vaccinia mCherry
CC(=O)c1cccc(NC(=O)[C@H](Cc2ccccc2)N2Cc3ccccc3C2=O)c1 | 15.7 | -2.7% | -1.6%[46.1 µM] | -1.5%[46.1 µM] | . | 0.6%
COc1ccc(NC(=O)c2ccc(CN3CCN(c4ccccc4)CC3)cc2)cc1OC | . | -21.6% | 10µM* | ? | ? | .
O=C(N/N=C/c1c(O)ccc2ccccc12)C(=O)N1CCCC1 | -75.0* | ? | . | . | . | ?
COc1ccccc1NC(=O)Cn1nc(-c2ccc(Cl)cc2)c2ccccc2c1=O | ? | -7.5% | -26.9%[46.1 µM] | 1.4% | 10µM* | -22.0%
O=C(CC1(c2cccc(F)c2)CC(=O)N(Cc2cccnc2)C1=O)N1CCCCCCC1 (stereo not given) | . | -6.7% | . | . | . | -11.3%
Cn1cc(C(=O)Nc2ccc(C#N)cc2)c2ccccc2c1=O | -67.4*! | -0.4% | ? | 10.6% | -7.9% | 14.3%
COc1cccc(OC)c1C(=O)Oc1ccc2c(c1)O/C(=C\c1ccncc1)C2=O | -75.1* | ? | 7.08µM* | 5.2% | 7.5% | ?
Cc1ccc(C(=O)Nc2nnc(SCC(=O)N3CCCc4ccccc43)s2)cc1 | -19.8 | -6.3% | ? | 3.55µM* | 15.2% | i
O=C(COC(=O)c1ccc([N+](=O)[O-])o1)NCc1ccc2c(c1)OCO2 | -83.1* | . | . | . | 2.0% | .
CC(C)(c1ccccc1)c1ccc(OCC(O)CNC2CCN(Cc3ccccc3)CC2)cc1 (stereo not given) | -113.5* | ? | ? | . | 8.91µM* | -12.8%
Cc1ccc(NC(=O)c2cccs2)cc1NC(=O)c1ccc(F)cc1 | 113.4 | 4.0% | ? | -7.7%[46.1 µM] | ? | 3.5%
Clc1ccc(-c2cc(-c3nnc4n3CCCCC4)c3ccccc3n2)cc1 | -72.4* | -10.2% | -6.8% | 6.1% | 10.8% | -15.9%
CSc1ccc(CN2CCC(n3nccc3NC(=O)CCCc3ccccc3)CC2)cc1 | -68.3* | -25.1% | ? | ? | ? | -23.4%
CCn1c(SCc2nc3ccccc3[nH]2)nnc1-c1ccc(OC)cc1 | -73.0* | . | -11.3% | -2.6% | ? | .
CCOC(=O)C1CCN(C(=O)CSc2cc(=O)n(CC)c3ccccc23)CC1 | 5.8 | -17.7% | 0.5% | -22.2%[14.3 µM] | 11.2µM* | -4.3%
CC1(C)NC(=O)N(C[C@@H](O)Cn2nnc3ccccc32)C1=O | . | . | -13.5%[46.1 µM] | . | . | .
O=C1NC(c2ccccc2Cl)Nc2ccccc21 (stereo not given) | 22.9 | . | ? | -3.2% | -11.6% | .
CC1(C)CC(=O)C2=C(C1)NC1=C(C(=O)c3ccccc31)C2c1ccc(O)cc1 (stereo not given) | 4.9 | 11.2µM* | ? | -23.5% | -19.5% | ?
Cn1c(SCC2CCCO2)nnc1C1CCN(Cc2ccc(-c3cccc(Cl)c3)o2)CC1 (stereo not given) | . | -14.6% | . | . | . | i
Cc1ccc(S(=O)(=O)N(C)C)cc1NC(=O)C(C)NC(C)c1cccs1 (stereo not given) | 9.2 | -13.5% | -8.1% | -42.8% | 7.0% | -27.6%
O=c1ccc2ccccc2n1Cc1cccc(F)c1 | -62.3* | . | . | . | 8.6% | .
CC1(C)CC2CC(C)(CN2S(=O)(=O)c2ccc(C(=O)Nc3ccc(S(=O)(=O)N4CCOCC4)cc3)cc2)C1 (stereo not given) | -90.5* | -15.1% | 2.82µM* | 3.55µM* | ? | i
Cc1nn(S(=O)(=O)c2ccc(C(C)(C)C)cc2)c(C)c1S(=O)(=O)N1CCCCCC1 | -8.5 | -5.2% | . | 9.1%[46.1 µM] | . | -5.7%
COc1ccc(N(CCCN2C(=O)c3cccc4cccc(c34)C2=O)C(=O)c2cccs2)cc1 | -21.3 | . | 2.5% | 0.1% | ? | .
CCC1C(c2cc(OC)c(OC)c(OC)c2)c2cc3c(cc2OC1N1CCCC1)OCO3 (stereo not given) | -2.6 | ? | ? | 8.91µM* | ? | -9.0%
SMILES | HCMV antiviral | VACV Venus inh | MARV entry inh | Lassa entry inh | HCV inhibitor | Vaccinia mCherry
COc1cccc2c1Oc1ncccc1N(C(=O)Nc1ccc(F)c(Cl)c1)C2 | -37.7 | -0.8% | . | 6.4%[46.1 µM] | . | -7.6%
COc1ccc(OC[C@@H]2CC3[C@@H](CC[C@@H](C)[C@H]3c3ccc(Br)cc3)C(=O)O2)cc1 (stereo not given in full) | . | . | -5.2%[14.2 µM] | ? | . | .
N#C/C(=C\c1cn[nH]c1-c1ccccc1)C(=O)NC1CCCCCC1 | -37.4 | . | ? | -19.6% | 25.1µM* | .
CCN(CC(=O)Nc1cc(Cl)ccc1C)c1ncnc2sc(C)c(C)c12 | -78.4* | -15.8% | ? | 0.5% | 25.1µM* | i
c1ccc2sc(N3CCCN(Cc4nc(-c5cnccn5)no4)CC3)nc2c1 | -78.6* | -17.4% | ? | 9.3%[46.1 µM] | ? | -21.0%
CCCCNC(=O)c1nc2cc(C)c(C)cc2nc1-c1cccc(OC(F)(F)F)c1 | 25.0 | . | . | . | . | .
Clc1ccc(CNC2CCN(Cc3ccccc3)CC2)cc1 | -2.0 | -23.5% | 10µM* | -17.9%[46.1 µM] | 8.91µM* | -14.4%
Fc1ccc(CNC2CCN(Cc3ccccc3)CC2)cc1 | 45.8 | . | . | . | ? | .
Oc1[nH]c2ccc(Br)cc2c1N=NC(=S)N1CCOCC1 | -100.2* | . | . | . | 11.2µM* | .
COc1ccc(CNC(=O)c2ccc3c(c2)N(C)C(=O)C2CCCCN32)cc1OC (stereo not given) | -10.5 | 3.2% | . | -1.3%[46.1 µM] | . | -2.7%
C(=C\c1sc(Nc2ccccc2)n[n+]1-c1ccccc1)/c1ccccc1 | -3.7 | 8.91µM* | . | . | -1.7% | ?
CCNc1nc(SC(C)C(=O)Nc2ccccc2)nc(N(C)C)n1 (stereo not given) | 129.2 | -12.1% | ? | -10.8%[46.1 µM] | -25.3% | i
Cc1cc(C(=O)COC(=O)c2ccccc2Br)c(C)n1CC1CCCO1 (stereo not given) | . | 3.7% | ? | ? | ? | -23.3%
CCOC(=O)c1[nH]c2ccc(F)cc2c1NC(=O)CN1CCN(C/C=C/c2ccccc2)CC1 | -21.6 | ? | ? | ? | 10µM* | .
C/C=C/C(=O)N1c2ccc(C)cc2C(C)=CC1(C)C | -12.2 | . | . | . | -2.2% | .
CCc1ccc(-n2c(=O)c3c4c(sc3n(Cc3cc(=O)n5c(C)cccc5n3)c2=O)CCC4)cc1 | 6.1 | -11.1% | 3.7%[46.1 µM] | 12.8%[46.1 µM] | . | i
COc1ccccc1CN(Cc1cc2cc(C)ccc2[nH]c1=O)Cc1nnnn1Cc1ccco1 | -3.8 | ? | 12.6µM* | ? | 12.6µM* | .
Cc1c(/C=N/NC(=O)c2sc3ccccc3c2Cl)cnn1C | -0.4 | -20.0% | -32.1% | -22.1% | -4.8% | -25.3%
COC(=O)C1=C(CN2CCc3ccccc32)NC(=O)NC1c1cc(C)ccc1C (stereo not given) | 47.5 | -20.5% | -28.1% | ? | ? | .
Cc1c(C(=O)N(CCO)C(C)C)cnn1-c1ncc2c(n1)-c1ccccc1CCC2 | . | -7.6% | . | . | . | -0.6%
CCc1ccc(C(=O)COC(=O)c2cc([N+](=O)[O-])ccc2N2CCOCC2)cc1 | -35.2 | -22.0% | 3.16µM* | ? | 1µM* | ?
O=C(CCCn1c(=O)[nH]c2ccccc2c1=O)NCCSCc1ccccc1 | -34.9 | -11.0% | -0.8%[46.1 µM] | -11.6% | -22.1% | -17.0%
Cc1c(Cl)cccc1NC(=O)CCn1c(=O)c2cccn2c2ccccc21 | ? | -1.5% | . | -19.4%[46.1 µM] | . | 1.3%
